# The sample as a whole holds a higher share of the strongest signals than the screen did.
# B1: PpFlo1 (Pichia pastoris) (protein)
# chain: MGSSHHHHHHSSGLVPRGSHMQESGDGDISDSAYACDIDATRYDGFNATIYEFQPGDGRLTRDPVFMSTGYLNRTQLHSITGVTDPGFSIYTPGVPTTTLYGIPNVNWENLLLELKGYFRAEVSGDYGLSLRNIDDSAILFFGKETAFQCCNENSISNEASTDYSLFTIFRQEGDETTNLDSFTYTQYLEAGKYYPVRTFFVNIERHAVFNFTMTLPDGTELTDFHNYIYQFGALDEEQCQA
# Legend:
# Test in all cases: glycan array binding signal (z-score within array); higher = stronger binding
# Settings in all cases: glycan notation: IUPAC condensed, linker removed
# [1] = molecular target: Fuc(a1-2)Gal(b1-3)GalNAc(b1-3)Gal
# Outline: (§1)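 The binding signal is a Z-score computed within each array. Data were drawn from 3228 arrays in the Consortium for Functional Glycomics database, restricted to those with a known protein sequence. Scores were averaged over arrays of the same protein sequence at different concentrations or buffers, and over linkers, and negative values can be taken as non-binding.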
# Fuc(a1-2)Gal(b1-4)Glc6S = molecular target: Fuc(a1-2)Gal(b1-4)Glc6S
# Outline: as §1
# [2] = molecular target: Fuc(a1-2)Gal(b1-4)GlcNAc(b1-3)GalNAc
# Outline: as §1
# [3] = molecular target: Fuc(a1-2)Gal(b1-4)[Fuc(a1-3)]GlcNAc(b1-2)Man(a1-3)[Fuc(a1-2)Gal(b1-4)[Fuc(a1-3)]GlcNAc(b1-2)Man(a1-6)]Man(b1-4)GlcNAc(b1-4)[Fuc(a1-6)]GlcNAc
# Outline: as §1
# [4] = molecular target: Fuc(a1-2)Gal(b1-4)[Fuc(a1-3)]GlcNAc(b1-3)Gal(b1-4)[Fuc(a1-3)]GlcNAc(b1-3)Gal(b1-4)[Fuc(a1-3)]GlcNAc
# Outline: as §1
# [5] = molecular target: Fuc(a1-2)Gal(b1-4)[Fuc(a1-3)]GlcNAc(b1-3)[Neu5Ac(a2-6)Gal(b1-4)GlcNAc(b1-6)]Gal(b1-4)Glc
# Outline: as §1
# [6] = molecular target: Fuc(a1-2)[Gal(a1-3)]Gal(b1-4)GlcNAc(b1-6)GalNAc
# Outline: as §1
# [7] = molecular target: Fuc(a1-2)[Gal(a1-3)]Gal(b1-4)[Fuc(a1-3)]GlcNAc(b1-3)GalNAc
# Outline: as §1
# [8] = molecular target: Fuc(a1-2)[GalNAc(a1-3)]Gal(b1-3)GalNAc(b1-3)Gal(a1-4)Gal(b1-4)Glc
# Outline: as §1
# [9] = molecular target: Fuc(a1-2)[GalNAc(a1-3)]Gal(b1-3)GlcNAc(b1-3)GalNAc
# Outline: as §1
# [10] = molecular target: Fuc(a1-2)[GalNAc(a1-3)]Gal(b1-4)GlcNAc(b1-2)Man(a1-3)[Fuc(a1-2)[GalNAc(a1-3)]Gal(b1-4)GlcNAc(b1-2)Man(a1-6)]Man(b1-4)GlcNAc(b1-4)GlcNAc
# Outline: as §1
# [11] = molecular target: Fuc(a1-2)[GalNAc(a1-3)]Gal(b1-4)[Fuc(a1-3)]GlcNAc(b1-3)GalNAc
# Outline: as §1
# [12] = molecular target: Fuc(a1-3)[Gal(b1-4)]GlcNAc(b1-6)[Neu5Ac(a2-3)Gal(b1-3)]GalNAc
# Outline: as §1
# [13] = molecular target: Gal(a1-4)Gal(b1-4)GlcNAc(b1-3)Gal(b1-4)Glc
# Outline: as §1
# Gal(b1-3)Gal = molecular target: Gal(b1-3)Gal
# Outline: as §1
# [14] = molecular target: Gal(b1-3)GalNAc(a1-3)[Fuc(a1-2)]Gal(b1-4)Glc
# Outline: as §1
# [15] = molecular target: Gal(b1-3)GalNAc(b1-4)Gal(b1-4)Glc
# Outline: as §1
# [16] = molecular target: Gal(b1-3)GlcNAc(a1-3)Gal(b1-4)GlcNAc
# Outline: as §1
# [17] = molecular target: Gal(b1-3)[Neu5Ac(a2-6)]GlcNAc(b1-4)Gal(b1-4)Glc
# Outline: as §1
# [18] = molecular target: Gal(b1-4)GlcNAc(b1-2)Man(a1-3)[Gal(b1-4)GlcNAc(b1-2)Man(a1-6)]Man(b1-4)GlcNAc(b1-4)[Fuc(a1-6)]GlcNAc
# Outline: as §1
# [19] = molecular target: Gal(b1-4)GlcNAc(b1-2)Man(a1-3)[Gal(b1-4)GlcNAc(b1-2)Man(a1-6)][Gal(b1-4)GlcNAc(b1-4)]Man(b1-4)GlcNAc(b1-4)[Fuc(a1-6)]GlcNAc
# Outline: as §1
# [20] = molecular target: Gal(b1-4)GlcNAc(b1-2)Man(a1-3)[GlcNAc(b1-4)][Gal(b1-4)GlcNAc(b1-2)Man(a1-6)]Man(b1-4)GlcNAc(b1-4)GlcNAc
# Outline: as §1
# [21] = molecular target: Gal(b1-4)GlcNAc(b1-2)Man(a1-3)[Man(a1-6)]Man(b1-4)GlcNAc(b1-4)GlcNAc
# Outline: as §1
# [22] = molecular target: Gal(b1-4)GlcNAc(b1-2)[Gal(b1-4)GlcNAc(b1-4)]Man(a1-3)[GlcNAc(b1-4)][Gal(b1-4)GlcNAc(b1-2)Man(a1-6)]Man(b1-4)GlcNAc(b1-4)GlcNAc
# Outline: as §1
# [23] = molecular target: Gal(b1-4)GlcNAc(b1-3)Gal(b1-4)GlcNAc(b1-3)[Gal(b1-4)GlcNAc(b1-3)Gal(b1-4)GlcNAc(b1-6)]GalNAc
# Outline: as §1
# Gal3S6S(b1-4)GlcNAc6S = molecular target: Gal3S6S(b1-4)GlcNAc6S
# Outline: as §1
# Gal6S(b1-3)GlcNAc6S = molecular target: Gal6S(b1-3)GlcNAc6S
# Outline: as §1
# Gal6S(b1-4)GlcNAc6S = molecular target: Gal6S(b1-4)GlcNAc6S
# Outline: as §1
# [24] = molecular target: GalNAc(a1-3)GalNAc(b1-3)Gal(a1-4)Gal(b1-4)Glc
# Outline: as §1
# [25] = molecular target: GalNAc(b1-4)GlcNAc(b1-2)Man
# Outline: as §1
# [26] = molecular target: GlcA3S(b1-3)Gal(b1-4)GlcNAc(b1-3)Gal(b1-4)Glc
# Outline: as §1
binder,measurement,setting,value
B1,glycan array binding signal (z-score),[1],-0.068
same,glycan array binding signal (z-score),Fuc(a1-2)Gal(b1-4)Glc6S,-0.627
same,glycan array binding signal (z-score),[2],9.01
same,glycan array binding signal (z-score),[3],0.805
same,glycan array binding signal (z-score),[4],0.218
same,glycan array binding signal (z-score),[5],-0.279
same,glycan array binding signal (z-score),[6],-0.228
same,glycan array binding signal (z-score),[7],1.04
same,glycan array binding signal (z-score),[8],-0.244
same,glycan array binding signal (z-score),[9],3.23
same,glycan array binding signal (z-score),[10],2.04
same,glycan array binding signal (z-score),[11],7.08
same,glycan array binding signal (z-score),[12],3.09
same,glycan array binding signal (z-score),[13],-0.25
same,glycan array binding signal (z-score),Gal(b1-3)Gal,0.345
same,glycan array binding signal (z-score),[14],-0.55
same,glycan array binding signal (z-score),[15],3.27
same,glycan array binding signal (z-score),[16],-0.388
same,glycan array binding signal (z-score),[17],0.298
same,glycan array binding signal (z-score),[18],-0.323
same,glycan array binding signal (z-score),[19],0.235
same,glycan array binding signal (z-score),[20],-0.214
same,glycan array binding signal (z-score),[21],1.6
same,glycan array binding signal (z-score),[22],-0.266
same,glycan array binding signal (z-score),[23],0.345
same,glycan array binding signal (z-score),Gal3S6S(b1-4)GlcNAc6S,1.38
same,glycan array binding signal (z-score),Gal6S(b1-3)GlcNAc6S,2.66
same,glycan array binding signal (z-score),Gal6S(b1-4)GlcNAc6S,1.66
same,glycan array binding signal (z-score),[24],-0.647
same,glycan array binding signal (z-score),[25],-0.267
same,glycan array binding signal (z-score),[26],-0.4

# From the supplement of paper PMC8728848
